Assay results taken from PubChem BioAssay AID652162 (Broad Institute, 2013).
The whole screen tested about 350,000 compounds, of which about 840 (0.24%) were called active. The sample holds actives, similar compounds and a random draw of the others, so the mix is not that of the screen. A number with no mark means an inactive call. No stated cut-off is given here; in the data, active means inhibition above about 10%; inactive means the rest.

target: Toxin B (Clostridioides difficile) (UniProt P18177); assay: TcdB glycohydrolase inhibitors, primary screen, biochemical, single point, plate reader (AID 652162); conditions: TcdB glycohydrolase enzymatic assay, at 9.99 µM, active compounds read high
Sequence (P18177 whole entry, looked up): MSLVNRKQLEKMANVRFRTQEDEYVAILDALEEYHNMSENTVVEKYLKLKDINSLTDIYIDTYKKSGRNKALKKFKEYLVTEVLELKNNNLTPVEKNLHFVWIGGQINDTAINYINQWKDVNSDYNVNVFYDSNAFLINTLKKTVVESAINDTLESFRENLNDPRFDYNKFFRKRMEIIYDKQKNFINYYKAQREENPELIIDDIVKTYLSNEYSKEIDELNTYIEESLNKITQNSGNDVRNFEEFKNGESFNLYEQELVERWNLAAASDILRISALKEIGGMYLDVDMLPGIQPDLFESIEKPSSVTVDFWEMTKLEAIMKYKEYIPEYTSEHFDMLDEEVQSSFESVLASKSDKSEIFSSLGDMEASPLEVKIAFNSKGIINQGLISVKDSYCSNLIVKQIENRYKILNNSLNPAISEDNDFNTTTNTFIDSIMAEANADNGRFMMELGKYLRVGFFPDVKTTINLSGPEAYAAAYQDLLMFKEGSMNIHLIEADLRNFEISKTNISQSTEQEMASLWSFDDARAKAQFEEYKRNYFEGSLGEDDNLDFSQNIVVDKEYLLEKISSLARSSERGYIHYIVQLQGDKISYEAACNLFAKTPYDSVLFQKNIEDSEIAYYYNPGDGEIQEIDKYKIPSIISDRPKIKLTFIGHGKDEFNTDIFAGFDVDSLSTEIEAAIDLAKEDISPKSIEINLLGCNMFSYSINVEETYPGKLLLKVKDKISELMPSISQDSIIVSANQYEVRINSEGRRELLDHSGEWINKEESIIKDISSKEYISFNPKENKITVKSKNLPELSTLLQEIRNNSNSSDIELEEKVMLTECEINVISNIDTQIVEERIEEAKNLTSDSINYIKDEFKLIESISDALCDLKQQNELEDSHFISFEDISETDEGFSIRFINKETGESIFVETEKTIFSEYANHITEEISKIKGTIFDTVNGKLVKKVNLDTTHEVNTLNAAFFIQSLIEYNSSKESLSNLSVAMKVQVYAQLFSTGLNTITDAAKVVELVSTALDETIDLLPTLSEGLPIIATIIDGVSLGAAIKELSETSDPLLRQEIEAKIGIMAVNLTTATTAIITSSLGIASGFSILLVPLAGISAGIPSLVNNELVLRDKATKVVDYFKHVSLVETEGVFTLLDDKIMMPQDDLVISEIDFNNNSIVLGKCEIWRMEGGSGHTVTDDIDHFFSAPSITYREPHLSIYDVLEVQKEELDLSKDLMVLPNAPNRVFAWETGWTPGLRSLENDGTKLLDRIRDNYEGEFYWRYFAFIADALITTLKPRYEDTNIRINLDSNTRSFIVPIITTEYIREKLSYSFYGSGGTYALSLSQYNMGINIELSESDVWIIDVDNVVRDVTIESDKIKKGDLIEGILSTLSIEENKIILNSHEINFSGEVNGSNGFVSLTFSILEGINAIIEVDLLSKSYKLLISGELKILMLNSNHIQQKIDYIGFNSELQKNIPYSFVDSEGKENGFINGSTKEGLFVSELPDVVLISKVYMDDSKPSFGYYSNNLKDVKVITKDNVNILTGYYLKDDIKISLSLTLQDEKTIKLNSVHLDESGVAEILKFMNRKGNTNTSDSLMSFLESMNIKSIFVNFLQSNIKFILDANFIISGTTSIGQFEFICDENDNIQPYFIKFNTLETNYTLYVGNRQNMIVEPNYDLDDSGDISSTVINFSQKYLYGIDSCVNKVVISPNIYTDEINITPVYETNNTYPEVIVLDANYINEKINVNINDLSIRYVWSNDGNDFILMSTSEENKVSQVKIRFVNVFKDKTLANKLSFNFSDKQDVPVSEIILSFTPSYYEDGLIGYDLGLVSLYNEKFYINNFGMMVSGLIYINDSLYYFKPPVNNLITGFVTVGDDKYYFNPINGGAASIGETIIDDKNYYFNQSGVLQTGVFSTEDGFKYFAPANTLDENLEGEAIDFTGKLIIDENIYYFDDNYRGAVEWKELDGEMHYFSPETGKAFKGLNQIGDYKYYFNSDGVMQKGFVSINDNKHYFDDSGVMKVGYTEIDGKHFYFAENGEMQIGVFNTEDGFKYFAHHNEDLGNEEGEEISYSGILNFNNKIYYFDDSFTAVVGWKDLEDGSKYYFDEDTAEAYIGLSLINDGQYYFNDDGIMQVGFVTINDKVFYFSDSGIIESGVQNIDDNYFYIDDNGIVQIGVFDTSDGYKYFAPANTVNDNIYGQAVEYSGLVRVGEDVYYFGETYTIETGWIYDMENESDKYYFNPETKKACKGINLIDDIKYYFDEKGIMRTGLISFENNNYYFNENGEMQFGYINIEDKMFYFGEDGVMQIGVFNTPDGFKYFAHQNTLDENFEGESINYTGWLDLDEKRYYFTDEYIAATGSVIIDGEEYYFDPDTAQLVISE

Structure (SMILES) | inhibition
COCC(=O)Nc1ccc2c(c1)C(=O)N(C)C[C@H](OC)[C@@H](C)CN(C(=O)c1cnccn1)[C@H](C)CO2 | 0.644%
COc1ccc(NC(=O)N(C)C[C@@H]2Oc3c(NC(=O)c4ccc(-c5nccs5)cc4)cccc3C(=O)N([C@H](C)CO)C[C@@H]2C)cc1 | 0.889%
O=C(COC(=O)c1cccnc1Cl)NC(=O)NC1CCCCC1 | 1.25%
O=C(NCC[C@H]1CC[C@@H](NS(=O)(=O)c2cccc(Cl)c2)[C@@H](CO)O1)c1cnccn1 | -2.69%
COc1ccc2c3c([nH]c2c1)[C@@H](CO)N(C(=O)CC1CC1)CC31CCN(Cc2cccnc2)CC1 | 0.524%
O=C(C[C@H]1C[C@H]2c3cc(NC(=O)c4ccc5c(c4)OCO5)ccc3O[C@H]2[C@@H](CO)O1)NCc1cccc(F)c1 | 15.2% (active)
C[C@@H]1CN([C@H](C)CO)C(=O)c2cc(NS(C)(=O)=O)ccc2O[C@@H]1CN(C)S(C)(=O)=O | 0.537%
CCC1(CC)C(=O)C2=C3C1[C@H](C(=O)OC)C=C(C(=O)OC)C[C@H]3[C@H]1C(=O)N(Cc3ccccc3)C(=O)[C@H]1[C@H]2C (stereo not given in full) | 0.94%
COc1ccc(S(=O)(=O)Nc2ccc3c(c2)C(=O)N([C@@H](C)CO)C[C@@H](C)[C@H](CN(C)S(=O)(=O)c2cccs2)O3)cc1 | 0.284%
CCOC(=O)C1CCN(Cc2c(C(=O)N3CCOCC3)nc3c(C)cccn23)CC1 | 1.15%
CO[C@H]1CN(C)C(=O)c2cc(NC(=O)c3cc(C)on3)ccc2OC[C@@H](C)N(C(C)=O)C[C@H]1C | -0.186%
O=C(c1ccncc1)N1CC(=O)N2[C@H](CO)[C@H](c3ccc(-c4ccccc4F)cc3)[C@@H]2C1 | -0.127%
Cc1noc(C)c1NC(=O)N(C)C[C@@H]1OCCCC[C@H](C)Oc2ccc(NC(=O)NC3CCCCC3)cc2C(=O)N([C@H](C)CO)C[C@H]1C | 1.84%
COCC(=O)N1CC[C@@H]2[C@@H](CO)Nc3ccc(-c4ccc(C(=O)N(C)C)cc4)cc3[C@@H]21 | -1.67%
CCS(=O)(=O)N1CCC2(CC1)CN(Cc1ccc3c(c1)OCO3)[C@H](CO)c1[nH]c3cc(OC)ccc3c12 | 0.545%
C[C@H]1CN([C@@H](C)CO)C(=O)c2cc(C#Cc3ccccc3F)cnc2O[C@@H]1CN(C)C(=O)C1CC1 | -2.35%
O=C(C[C@@H]1C[C@@H]2c3cc(NC(=O)C4CCOCC4)ccc3O[C@@H]2[C@H](CO)O1)NCc1ccncc1 | 0.039%
Cc1noc(C)c1NC(=O)N(C)C[C@@H]1OCCCC[C@H](C)Oc2ccc(NC(=O)NC3CCCCC3)cc2C(=O)N([C@H](C)CO)C[C@@H]1C | 0.987%
CCCC#Cc1ccc([C@H]2[C@@H](CO)N3C(=O)CN(C(=O)c4ccncc4)C[C@H]23)cc1 | 0.225%
CN(C)C(=O)c1ccc(-c2ccc([C@H]3[C@H](CO)N4CCCCN(S(C)(=O)=O)C[C@@H]34)cc2)cc1 | -1.71%
O=c1[nH]c(CN2CCOCC2)nc2cc(Cl)ccc12 | 11.3% (active)
C[C@@H]1CN([C@@H](C)CO)C(=O)c2cc(C#CCN(C)C)cnc2O[C@H]1CN(C)S(=O)(=O)c1cn(C)cn1 | 1.29%
C[C@H](O)C#Cc1ccc([C@@H]2[C@@H](CO)N3CCCCN(C(=O)c4ccncc4)C[C@@H]23)cc1 | 0.304%
CC1CCN(C(=O)/C(=C\c2ccccc2)NC(=O)c2ccccc2)CC1 | 0.574%
CNC[C@H]1Oc2cc(-c3ccc(C(=O)N(C)C)cc3)ccc2S(=O)(=O)N([C@@H](C)CO)C[C@@H]1C | -0.097%
